Results on four molecules are retold here after PubChem BioAssay (EPA / NIEHS).

Read-out in assay [1]: Epidermal growth factor receptor (EGFR), EGFR (gene 1956)
Put plainly: BSK_hDFCGF_EGFR: BioMAP Diversity Plus: hDFCGF Assay for Epidermal growth factor receptor (EGFR) Biomarker Activity (AID 2283057). The note with it: primary human foreskin fibroblasts; actives raise or lower the signal. In a few lines: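 EGFR levels by ELISA in human dermal fibroblast cultures, 24 h post-treatment, fitted bidirectionally versus DMSO. Parallel wells stained with sulforhodamine B to detect overt cytotoxicity.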

Read-out in assay [2]: Interleukin-8 (IL8), CXCL8 (gene 3576)
Put plainly: BSK_hDFCGF_IL8: BioMAP Diversity Plus: hDFCGF Assay for Interleukin-8 (IL8) Biomarker Activity (AID 2283058). The following applies: primary human foreskin fibroblasts; actives raise or lower the signal. The gist of the method:
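Primary human foreskin fibroblasts (hDFCGF system) dosed with chemical; IL-8 measured by ELISA 24 hours later. Bidirectional curve fitting relative to DMSO baseline; cytotoxicity tracked in parallel cultures by SRB total protein staining.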

Assay [3] can be described thus: BSK_hDFCGF_Proliferation: Cell Proliferation Assessment in the BioMAP Diversity Plus: hDFCGF Assay (AID 2283059).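 Further: curves fitted for both rise and fall of signal versus DMSO baseline.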 The note with it: primary human foreskin fibroblasts. The gist of the method:
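Sub-confluent human foreskin fibroblast cultures receive test chemical […]. Relative cell number is quantified by sulforhodamine B staining (0.1%, after 10% TCA fixation) at 560 nm, with bidirectional fitting referenced to DMSO.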

Read-out in assay [4]: Macrophage colony-stimulating factor (MCSF), CSF1 (gene 1435)
Kind of assay: BSK_hDFCGF_MCSF: BioMAP Diversity Plus: hDFCGF Assay for Macrophage colony-stimulating factor (MCSF) Biomarker Activity (AID 2283060). The note with it: primary human foreskin fibroblasts; actives raise or lower the signal. The gist of the method: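 Human foreskin fibroblast primary cultures; M-CSF measured by ELISA 24 hours after chemical dosing. Bidirectional fitting relative to DMSO, with overt cytotoxicity tracked by parallel SRB total-protein staining (0.1% SRB, 10% TCA fixation, 560 nm).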

A short description of assay [5]: BSK_hDFCGF_SRB: Viability Assessment in the BioMAP Diversity Plus: hDFCGF Assay (AID 2283061).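 Further: cells exposed to compound for 24 h before the read.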 The following applies: primary human foreskin fibroblasts. In a few lines: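 Human foreskin fibroblasts in 96-well plates were treated 24 h. Total protein was measured by 0.1% SRB staining after 10% TCA fixation, read at 560 nm. Data were fitted bidirectionally against DMSO.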

Read-out in assay [6]: TIMP metallopeptidase inhibitor 1 (TIMP1), TIMP1 (gene 7076)
Kind of assay: BSK_hDFCGF_TIMP1: BioMAP Diversity Plus: hDFCGF Assay for TIMP metallopeptidase inhibitor 1 (TIMP1) Biomarker Activity (AID 2283062). The following applies: primary human foreskin fibroblasts; actives raise or lower the signal. In a few lines: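 Human foreskin fibroblast primary cultures dosed for 24 h; secreted/surface TIMP-1 quantified by ELISA. Bidirectional curve fitting against DMSO baseline; cytotoxicity tracked in parallel cultures by SRB total-protein staining.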

Read-out in assay [7]: Monokine induced gamma interferon (MIG), CXCL9 (gene 4283)
Kind of assay: BSK_hDFCGF_MIG: BioMAP Diversity Plus: hDFCGF Assay for Monokine induced gamma interferon (MIG) Biomarker Activity (AID 2283063). The following applies: primary human foreskin fibroblasts; actives raise or lower the signal. In a few lines: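 MIG/CXCL9 measured by ELISA 24 h after dosing primary human skin fibroblasts. Activity fitted in both directions against DMSO controls. Cytotoxicity was checked in parallel cultures by SRB staining read at 560 nm.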

Read-out in assay [8]: Matrix Metallopeptidase 1 (MMP1), MMP1 (gene 4312)
Put plainly: BSK_hDFCGF_MMP1: BioMAP Diversity Plus: hDFCGF Assay for Matrix Metallopeptidase 1 (MMP1) Biomarker Activity (AID 2283064). The note with it: primary human foreskin fibroblasts; actives raise or lower the signal. The gist of the method: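 ELISA read-out of MMP1 from human foreskin fibroblasts (primary skin cells), 24 h post-dose. Gain or loss of signal was fitted bidirectionally versus DMSO negative control; cytotoxicity was checked by SRB in parallel cultures.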

Read-out in assay [9]: Plasminogen activator inhibitor-1 (PAI1), SERPINE1 (gene 5054)
Put plainly: BSK_hDFCGF_PAI1: BioMAP Diversity Plus: hDFCGF Assay for Plasminogen activator inhibitor-1 (PAI1) Biomarker Activity (AID 2283066). The following applies: primary human foreskin fibroblasts; actives raise or lower the signal. The gist of the method: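 PAI-1 levels in human dermal foreskin fibroblasts were quantified by ELISA 24 h after dosing, with gain or loss analysed against DMSO. Overt cytotoxicity was checked by sulforhodamine B total-protein staining in parallel cultures.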

Read-out in assay [10]: Intercellular Adhesion Molecule 1 (ICAM1), ICAM1 (gene 3383)
Kind of assay: BSK_KF3CT_ICAM1: BioMAP Diversity Plus: KF3CT Assay for Intercellular Adhesion Molecule 1 (ICAM1) Biomarker Activity (AID 2283067). The following applies: primary human keratinocytes with fibroblasts; actives raise or lower the signal. In a few lines:
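Human keratinocyte–foreskin fibroblast co-culture was treated for 24 h. Cell-surface ICAM-1 was quantified by ELISA, fitted bidirectionally relative to DMSO. Cytotoxicity was checked in parallel cultures by SRB total-protein staining.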

Read-out in assay [11]: Interferon-gamma inducible Protein 10 (IP10), CXCL10 (gene 3627)
Put plainly: BSK_KF3CT_IP10: BioMAP Diversity Plus: KF3CT Assay for Interferon-gamma inducible Protein 10 (IP10) Biomarker Activity (AID 2283068). The following applies: primary human keratinocytes with fibroblasts; actives raise or lower the signal. The gist of the method: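 ELISA read-out of IP-10 after 24 h chemical dosing of human skin primary co-culture (keratinocytes, foreskin fibroblasts). Gain or loss of signal relative to DMSO, bidirectional curve fit.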

The nature of assay [12]: BSK_KF3CT_SRB: Viability Assessment in the BioMAP Diversity Plus: KF3CT Assay (AID 2283069).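 Further: read 24 h after compound addition.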 The note with it: primary human keratinocytes with fibroblasts. The gist of the method: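 SRB read-out at 560 nm (0.1% stain, TCA-fixed cells) gauges overt cytotoxicity in a human skin keratinocyte–fibroblast co-culture 24 h post-dosing. Signal change was fitted bidirectionally relative to DMSO control.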

Read-out in assay [13]: Interleukin-1 alpha (IL1a), IL1A (gene 3552)
Put plainly: BSK_KF3CT_IL1a: BioMAP Diversity Plus: KF3CT Assay for Interleukin-1 alpha (IL1a) Biomarker Activity (AID 2283070). The note with it: primary human keratinocytes with fibroblasts; actives raise or lower the signal. In a few lines:
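Primary skin co-culture (keratinocytes, foreskin fibroblasts), 24 h exposure; ELISA for IL-1a; bidirectional curve fit vs DMSO.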

Read-out in assay [14]: Transforming growth factor beta 1 (TGFb1), TGFB1 (gene 7040)
Kind of assay: BSK_KF3CT_TGFb1: BioMAP Diversity Plus: KF3CT Assay for Transforming growth factor beta 1 (TGFb1) Biomarker Activity (AID 2283072). The note with it: primary human keratinocytes with fibroblasts; actives raise or lower the signal. The gist of the method:
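ELISA quantifies TGF-b1 at 24 h post-dose in a primary human skin co-culture of keratinocytes and fibroblasts, with gain or loss judged against DMSO. Parallel SRB total-protein staining flags overt cytotoxicity.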

Read-out in assay [15]: C-C motif chemokine 2 (Homo sapiens) (UniProt P13500)
Kind of assay: BSK_KF3CT_MCP1: BioMAP Diversity Plus: KF3CT Assay for Monocyte Chemoattractant Protein 1 (MCP1/CCL2) Biomarker Activity (AID 2283073). The note with it: primary human keratinocytes with fibroblasts; actives raise or lower the signal. The gist of the method: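 Human keratinocyte–foreskin fibroblast co-culture; MCP-1 measured by ELISA 24 h after dosing. Bidirectional fit vs DMSO; cytotoxicity tracked by SRB total protein in parallel cultures.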

Read-out in assay [16]: Matrix Metallopeptidase 9 (MMP9), MMP9 (gene 4318)
Put plainly: BSK_KF3CT_MMP9: BioMAP Diversity Plus: KF3CT Assay for Matrix Metallopeptidase 9 (MMP9) Biomarker Activity (AID 2283074). The note with it: primary human keratinocytes with fibroblasts; actives raise or lower the signal. The gist of the method: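 ELISA read-out of MMP-9 at 24 h post-dosing in a co-culture of human skin keratinocytes and foreskin fibroblasts. Gain or loss of signal was fitted in both directions against DMSO.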

Read-out in assay [17]: urokinase plasminogen activator (uPA), PLAU (gene 5328)
Put plainly: BSK_KF3CT_uPA: BioMAP Diversity Plus: KF3CT Assay for urokinase plasminogen activator (uPA) Biomarker Activity (AID 2283075). The note with it: primary human keratinocytes with fibroblasts; actives raise or lower the signal. In a few lines:
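Skin co-culture (keratinocytes + foreskin fibroblasts), human primary; 24 h post-dose; uPA by ELISA; gain/loss fit vs DMSO baseline.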

Read-out in another assay: CD40, CD40 (gene 958)
Kind of assay: BSK_LPS_CD40: BioMAP Diversity Plus: LPS Assay for CD40 Biomarker Activity (AID 2283076). The following applies: primary human HUVEC with PBMC; actives raise or lower the signal. The gist of the method: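 HUVEC plus PBMC co-culture stimulated with LPS; CD40 quantified by ELISA 24 h after compound dosing. Fitting was bidirectional relative to DMSO. SRB staining of parallel cultures flagged overt cytotoxicity.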

Read-out in assay [18]: Vascular cell adhesion molecule 1 (VCAM1), VCAM1 (gene 7412)
Kind of assay: BSK_hDFCGF_VCAM1: BioMAP Diversity Plus: hDFCGF Assay for Vascular cell adhesion molecule 1 (VCAM1) Biomarker Activity (AID 2283065). The note with it: primary human foreskin fibroblasts; actives raise or lower the signal. In a few lines:
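Human foreskin fibroblast primary cells dosed with chemical, VCAM-1 measured by ELISA at 24 h. Bidirectional curve fitting relative to DMSO as negative control/baseline.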

Read-out in assay [19]: TIMP metallopeptidase inhibitor 2 (TIMP2), TIMP2 (gene 7077)
Put plainly: BSK_KF3CT_TIMP2: BioMAP Diversity Plus: KF3CT Assay for TIMP metallopeptidase inhibitor 2 (TIMP2) Biomarker Activity (AID 2283071). The note with it: primary human keratinocytes with fibroblasts; actives raise or lower the signal. The gist of the method:
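TIMP-2 measured by ELISA at 24 h in human keratinocyte/fibroblast primary co-cultures exposed to chemicals. Both increases and decreases were fitted against DMSO. Parallel cultures were stained with SRB for total protein as an overt-cytotoxicity check.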

Active and inactive are the calls of the source. How the source made its calls: active means hit-call score of the fitted dose curve at least 0.9, where 1 is the maximum; inactive means score below 0.9.

Consider `CCC(C)N(C)C(=O)c1cc2ccccc2c(-c2ccccc2Cl)n1` (stereo not drawn), for which the result in assay [1], in [2], in assay [3], in assay [4], in assay [5] and in assay [6] was inactive. The result in assay [7], in assay [8], in assay [9], in assay [10], in assay [11] and in assay [12] was inactive. The outcome is “inactive” in [13]; “inactive” in assay [14]; “inactive” in assay [15]; “inactive” in assay [16]; “inactive” in assay [17]; “inactive” in the assay with CD40, CD40 (gene 958).
Broadly, the AC50 is the concentration at which the activity in the assay is half-maximal. As for `NC(=Nc1ccccc1)Nc1ccccc1`, the outcome in assay [1], in assay [2], in [5], in assay [6], in assay [18] and in assay [9] was inactive. For the same molecule, the result in assay [10], in [11], in [12], in assay [13], in assay [14] and in assay [15] was inactive. Besides, the outcome in assay [16] is “inactive”; in [17] it was “inactive”; with CD40, CD40 (gene 958), “inactive”. For the same molecule, the figures for the AC50 in assay [3], in assay [4] and in assay [8] were 30.3 µM (active), 9.15 µM (active) and 3.71 µM (active), respectively.
With `CCCCCCCCCC[N+](C)(C)[O-]`, the outcome in [1], in assay [2], in assay [3], in assay [4], in assay [5] and in assay [6] was inactive. The result in [7], in assay [8], in assay [9], in [10], in assay [11] and in assay [12] was inactive. Also, the outcome in assay [13] was “inactive”; in assay [14] it was “inactive”; in assay [15], “inactive”; in assay [16], “inactive”; in assay [17], “inactive”; with CD40, CD40 (gene 958), “inactive”.
On to `CC(C)NCC(O)c1ccc(O)c(O)c1` (stereo not drawn), for which the outcome in [1], in assay [2], in assay [4], in [6], in [7] and in assay [8] was inactive. Further, the outcome in assay [18], in assay [9], in assay [10], in assay [11], in [12] and in [13] was inactive. Besides, the outcome in assay [19] was “inactive”; in [14] it was “inactive”; in assay [15], “inactive”; in assay [16], “inactive”; in assay [17], “inactive”; with CD40, CD40 (gene 958), “inactive”. Moreover, the half-maximal activity concentration (AC50) in [3] was 26.4 µM (active).
